Measured values reported in PubChem BioAssay (EPA / NIEHS).
Calls of active or inactive are those of the source. How the source made its calls: active means hit-call score of the fitted dose curve at least 0.9, where 1 is the maximum; inactive means score below 0.9.

How the values were obtained:
[1] = ATG_CRE_CIS: Attagene CIS-FACTORIAL HepG2 Assay for human cAMP Responsive Element (CRE) binding protein 3 (AID 2282926); settings: HepG2 CRE cis-reporter, Attagene multiplexed mRNA; actives raise or lower the signal
In short: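 Liver-derived HepG2, transfected with a CRE-containing reporter panel, exposed 24 h; transcript levels sized and quantified by capillary electrophoresis of labelled amplicons; signal changes either way referenced to vehicle.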

[2] = target: CCAAT/enhancer-binding protein beta (Homo sapiens) (UniProt P17676); test: ATG_C_EBP_CIS: Attagene CIS-FACTORIAL HepG2 Assay for human CCAAT/Enhancer Binding Protein (C/EBP) beta (AID 2282927); settings: HepG2 Attagene cis-factorial transcription factor reporter; actives raise or lower the signal
CCAAT/enhancer-binding protein beta (Homo sapiens), sequence (P17676 whole entry, looked up): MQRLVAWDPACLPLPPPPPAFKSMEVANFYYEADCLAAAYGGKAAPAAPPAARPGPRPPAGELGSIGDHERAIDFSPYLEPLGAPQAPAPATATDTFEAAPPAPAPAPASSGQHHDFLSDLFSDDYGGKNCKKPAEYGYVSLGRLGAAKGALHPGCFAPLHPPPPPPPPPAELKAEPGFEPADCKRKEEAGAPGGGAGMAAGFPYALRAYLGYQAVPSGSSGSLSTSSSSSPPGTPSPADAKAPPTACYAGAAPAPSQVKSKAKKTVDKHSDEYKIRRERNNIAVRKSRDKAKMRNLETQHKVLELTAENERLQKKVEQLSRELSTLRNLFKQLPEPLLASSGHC
In short: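 HepG2 transiently transfected with multiplexed reporter units under cis-regulatory promoters reporting endogenous C/EBPb activity. After 24 h exposure, reporter mRNA assayed by RT-PCR, fluorescent labelling, HpaI digestion and capillary electrophoresis; bidirectional fitting versus DMSO.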

[3] = ATG_CMV_CIS: Attagene CIS-FACTORIAL HepG2 Assay for human CMV (Internal Marker) (AID 2282928); settings: HepG2 CMV promoter reporter, transcription factor profiling; actives raise or lower the signal;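 further: endpoint acts as a background internal control marker rather than a target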
In short: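 Fluorescence intensity of RT-PCR-derived reporter fragments, resolved by capillary electrophoresis, gives the signal. HepG2 liver cells bearing transfected cis-element reporters were treated 24 h; activity in either direction was fit relative to DMSO-treated controls.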

[4] = ATG_DR4_LXR_CIS: Attagene CIS-FACTORIAL HepG2 Assay for human Liver X Receptor (LXR), DR4 submotif (AID 2282929); settings: HepG2 Attagene DR4 cis-reporter, mRNA transcription; actives raise or lower the signal
In short: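 Total RNA from 24 h-treated, MRTU-transfected HepG2 cells underwent reverse transcription, PCR, fluorescent primer extension and restriction digestion before capillary electrophoresis. Both increases and decreases in reporter signal were fitted against DMSO.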

[5] = target: Aryl hydrocarbon receptor (Homo sapiens) (UniProt P35869); test: ATG_Ahr_CIS: Attagene CIS-FACTORIAL HepG2 Assay for human Aryl Hydrocarbon Receptor (Ahr) (AID 2282930); settings: HepG2 AhR cis-factorial reporter transcription; actives raise or lower the signal
Aryl hydrocarbon receptor (Homo sapiens), sequence (P35869 whole entry, looked up): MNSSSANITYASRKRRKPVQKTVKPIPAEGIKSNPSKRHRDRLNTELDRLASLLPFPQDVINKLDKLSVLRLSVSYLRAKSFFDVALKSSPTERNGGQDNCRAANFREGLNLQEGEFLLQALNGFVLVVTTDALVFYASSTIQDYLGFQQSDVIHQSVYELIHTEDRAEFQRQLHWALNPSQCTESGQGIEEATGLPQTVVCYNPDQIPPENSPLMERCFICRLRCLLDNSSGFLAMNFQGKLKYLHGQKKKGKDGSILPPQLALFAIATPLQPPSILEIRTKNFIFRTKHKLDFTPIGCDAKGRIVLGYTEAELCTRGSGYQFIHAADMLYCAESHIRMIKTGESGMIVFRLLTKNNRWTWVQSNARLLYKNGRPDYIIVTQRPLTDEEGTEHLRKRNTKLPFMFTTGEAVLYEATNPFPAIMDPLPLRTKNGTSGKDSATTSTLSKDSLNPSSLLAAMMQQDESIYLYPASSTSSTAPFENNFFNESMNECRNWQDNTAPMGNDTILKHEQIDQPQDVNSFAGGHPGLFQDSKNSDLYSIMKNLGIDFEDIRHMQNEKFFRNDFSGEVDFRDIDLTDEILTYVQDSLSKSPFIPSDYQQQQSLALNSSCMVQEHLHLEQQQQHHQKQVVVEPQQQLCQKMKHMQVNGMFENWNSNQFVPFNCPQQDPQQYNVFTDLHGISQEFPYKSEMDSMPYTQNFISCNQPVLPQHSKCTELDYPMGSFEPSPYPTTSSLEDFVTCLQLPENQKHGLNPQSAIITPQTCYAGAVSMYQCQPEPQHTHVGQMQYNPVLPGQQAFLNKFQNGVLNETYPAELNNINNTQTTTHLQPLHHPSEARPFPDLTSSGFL
In short: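 HepG2 cells transiently transfected with cis-element-driven multiplexed reporter units; endogenous AhR activity read as reporter mRNA 24 h after dosing, via RT-PCR, 6-FAM labelling, HpaI digestion and capillary electrophoresis. Bidirectional fit relative to DMSO.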

[6] = ATG_AP_1_CIS: Attagene CIS-FACTORIAL HepG2 Assay for human Activator Protein 1 (AP-1) (AID 2282931); settings: HepG2 Attagene cis-factorial AP-1 reporter mRNA; actives raise or lower the signal
In short: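 HepG2, transient cis-reporter transfection; 24 h; readout RT-PCR/CE fluorescence; DMSO baseline, gain and loss fitted.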

[7] = ATG_AP_2_CIS: Attagene CIS-FACTORIAL HepG2 Assay for human Activator Protein 2 (AP-2) (AID 2282932); settings: HepG2 AP-2 cis-reporter, Attagene transcription factor profiling; actives raise or lower the signal
In short: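 Read-out: fluorescent reporter mRNA via RT-PCR and capillary electrophoresis, 24 h post-dose in transiently transfected HepG2. Endogenous factors drive cis-promoter reporters; gain or loss of signal fitted bidirectionally against DMSO.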

[8] = ATG_BRE_CIS: Attagene CIS-FACTORIAL HepG2 Assay for human Bone Morphogenetic Protein (BMP) Response Element (BRE) (AID 2282933); settings: HepG2 BMP response element reporter, Attagene transcription factor profiling; actives raise or lower the signal
In short: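 Multiplexed cis-reporter assay, HepG2, 24 h exposure. mRNA from reporter units quantified via RT-PCR/CE; DMSO baseline; bidirectional curve fit.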

[9] = target: Transcription factor E2F1 (Homo sapiens) (UniProt Q01094); test: ATG_E2F_CIS: Attagene CIS-FACTORIAL HepG2 Assay for human E2F Transcription Factor 1 (AID 2282935); settings: HepG2 Attagene cis-reporter, E2F reporter RNA transcripts; actives raise or lower the signal
Transcription factor E2F1 (Homo sapiens), sequence (Q01094 whole entry, looked up): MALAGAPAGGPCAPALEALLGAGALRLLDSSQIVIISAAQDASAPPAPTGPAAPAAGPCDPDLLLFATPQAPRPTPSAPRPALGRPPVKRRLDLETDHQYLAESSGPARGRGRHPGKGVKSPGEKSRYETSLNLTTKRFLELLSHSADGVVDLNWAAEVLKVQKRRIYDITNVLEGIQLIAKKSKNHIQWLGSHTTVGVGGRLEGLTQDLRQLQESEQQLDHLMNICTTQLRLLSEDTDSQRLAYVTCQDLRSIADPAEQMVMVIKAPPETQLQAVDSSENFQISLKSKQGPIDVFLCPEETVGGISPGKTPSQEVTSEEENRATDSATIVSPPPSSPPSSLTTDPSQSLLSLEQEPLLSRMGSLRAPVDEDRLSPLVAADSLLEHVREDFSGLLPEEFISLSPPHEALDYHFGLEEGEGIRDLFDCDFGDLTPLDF
In short: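 Transient MRTU transfection of HepG2; 24 h compound exposure; RNA → oligo(dT) RT → PCR → FAM label → HpaI cut → CE fluorescence. Gain/loss of signal fit against DMSO.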

[10] = target: Retinoic acid receptor alpha (Homo sapiens) (UniProt P10276); test: ATG_DR5_RAR_CIS: Attagene CIS-FACTORIAL HepG2 Assay for human Retinoic Acid Receptor Alpha (RARE), DR5 submotif (AID 2282934); settings: HepG2 Attagene cis-factorial RARE DR5 reporter, mRNA; actives raise or lower the signal
Retinoic acid receptor alpha (Homo sapiens), sequence (P10276 whole entry, looked up): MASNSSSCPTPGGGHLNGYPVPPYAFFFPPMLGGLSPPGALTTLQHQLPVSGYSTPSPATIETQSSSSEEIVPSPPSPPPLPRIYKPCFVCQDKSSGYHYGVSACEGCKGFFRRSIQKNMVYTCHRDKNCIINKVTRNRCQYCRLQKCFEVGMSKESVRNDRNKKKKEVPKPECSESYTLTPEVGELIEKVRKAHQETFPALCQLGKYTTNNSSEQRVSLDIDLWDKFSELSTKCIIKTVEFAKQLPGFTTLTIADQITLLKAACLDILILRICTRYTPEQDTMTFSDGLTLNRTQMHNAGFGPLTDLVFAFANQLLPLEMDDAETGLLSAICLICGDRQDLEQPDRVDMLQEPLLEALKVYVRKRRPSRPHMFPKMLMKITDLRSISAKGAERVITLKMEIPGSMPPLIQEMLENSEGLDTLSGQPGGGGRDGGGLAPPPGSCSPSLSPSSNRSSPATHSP
In short: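 HepG2 cells transiently transfected with multiplexed reporter units; DR5 cis-element drives reporter through endogenous transcription factors. After 24 h dosing, reporter mRNA quantified by RT-PCR, fluorescent labeling, HpaI digestion and capillary electrophoresis; bidirectional fitting versus DMSO.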

Measured: AC50

CCC(=O)OCc1ccccc1
not listed: [10]
inactive: all other assays above

O=C=NC1CCC(CC2CCC(N=C=O)CC2)CC1 (configuration not stated)
active: [1] 28.4 µM | [2] 65.1 µM | [3] 64.8 µM | [4] 179 µM | [5] 83.7 µM | [8] 41.7 µM
inactive: [6] | [7] | [9]

[Ca+2]
not listed: [8]
inactive: all other assays above

CC(C)(C)c1cc(CCC(=O)NN)cc(C(C)(C)C)c1O
not listed: [8]
inactive: all other assays above

CC(C)=CCC[C@](C)(O)[C@@H]1CC=C(C)CC1
active: [3] 49.5 µM
not listed: [8] | [9]
inactive: all other assays above

CCN(CC)c1ccc(C(=C2C=CC(=[N+](CC)CC)C=C2)c2ccc(S(=O)(=O)O)cc2S(=O)(=O)[O-])cc1
not listed: [10]
inactive: all other assays above

CC(C)[C@H]1CC[C@@H](C)CC1=O
not listed: [10]
inactive: all other assays above

CCCCCCCCCCCCN
active: [4] 10.2 µM
not listed: [10]
inactive: all other assays above

O=C(Nc1ccccc1)c1cc([N+](=O)[O-])ccc1Cl
inactive: [2] | [3] | [7] | [9]
active: [1] 5.81 µM | [4] 100 µM | [5] 18.4 µM | [6] 100 µM | [8] 49.9 µM

CC(C)=CCC[C@H](C)CC=O
not listed: [10]
inactive: all other assays above

CCCC/C=C\CCCCCCCCCC=O
not listed: [10]
inactive: all other assays above

CCCCCCCCCCCCCCCC(=O)O
not listed: [10]
inactive: all other assays above

N#Cc1nc(Cl)c(Cl)c(Cl)c1Cl
active: [2] 6.82 µM | [3] 7.02 µM | [4] 3.14 µM | [6] 6.02 µM | [7] 4.74 µM | [8] 5.89 µM
inactive: [1] | [5] | [9]

COc1ccc(NC(=O)CC(C)=O)cc1
not listed: [10]
inactive: all other assays above

CC(=O)[C@H]1CC[C@H]2[C@@H]3CC=C4C[C@@H](O)CC[C@]4(C)[C@H]3CC[C@]12C
not listed: [8] | [10]
inactive: all other assays above

c1ccc2c(c1)c1cccc3ccc4cccc2c4c31
not listed: [10]
inactive: all other assays above

CC1(C)[C@H]2CC[C@]1(C)[C@H](O)C2
not listed: [10]
inactive: all other assays above

CC(C)c1ccc(C(C)C)cc1
active: [3] 156 µM
not listed: [10]
inactive: all other assays above

O=C(COc1ccc(Cl)cc1)N1CCN(Cc2ccc3c(c2)OCO3)CC1
active: [3] 24.9 µM | [8] 93.6 µM
not listed: [10]
inactive: all other assays above

OCC(CO)(CO)COCC(CO)(CO)CO
not listed: [7] | [8] | [10]
inactive: all other assays above

Cc1ccc(C=O)cc1
not listed: [8] | [10]
inactive: all other assays above

CCCC(=O)C(C)=O
not listed: [7] | [10]
inactive: all other assays above

N#Cc1ccccc1
not listed: [7] | [10]
inactive: all other assays above

CC(C)c1cccc(O)c1
not listed: [8] | [10]
inactive: all other assays above

CCCCCCCCCCC(CO)CCCCCCCC (configuration not stated)
not listed: [7] | [10]
inactive: all other assays above

CC1CCC(C(C)CS)CC1S (configuration not stated)
active: [1] 33.4 µM | [5] 45.9 µM | [9] 55.1 µM
inactive: [2] | [3] | [4] | [6]

CCCCOCCOCCSC#N
not listed: [7] | [10]
inactive: all other assays above

CC1COc2ccccc2N1C(=O)C(Cl)Cl (configuration not stated)
active: [6] 27.4 µM
not listed: [7] | [10]
inactive: all other assays above

Cc1ccc2n[nH]nc2c1
active: [5] 16.3 µM
not listed: [7] | [10]
inactive: all other assays above

O=S(=O)(O)NC1CCCCC1
not listed: [8] | [10]
inactive: all other assays above

C=C[Si](OCC)(OCC)OCC
not listed: [8] | [10]
inactive: all other assays above

C[Si](O[Si](C)(C)C)O[Si](C)(C)C
active: [5] 52.8 µM
not listed: [7] | [10]
inactive: all other assays above

COc1ccc(Nc2ccccc2)c(C)c1
active: [3] 100 µM | [4] 46 µM | [6] 139 µM
not listed: [8] | [10]
inactive: all other assays above

CNCCCC12CCC(c3ccccc31)c1ccccc12
active: [3] 11.1 µM | [4] 11.1 µM
inactive: [1] | [2] | [5] | [6] | [8]

O=C(O)C[C@H](O)C[C@H](O)/C=C/c1c(C2CC2)nc2ccccc2c1-c1ccc(F)cc1
not listed: [7] | [10]
inactive: all other assays above

CC(c1cc2ccccc2s1)N(O)C(N)=O (configuration not stated)
active: [5] 38.2 µM
not listed: [7] | [10]
inactive: all other assays above

COc1c(Cl)c(Cl)c(Cl)c(Cl)c1Cl
active: [3] 27.7 µM
not listed: [8] | [10]
inactive: all other assays above

C=C(C)C1CCC(C)CC1O (configuration not stated)
not listed: [7] | [10]
inactive: all other assays above

O=Cc1ccc(F)cc1
not listed: [7] | [8] | [10]
inactive: all other assays above

O=C(O)CCCCCCCCCCC(=O)O
not listed: [7] | [10]
inactive: all other assays above

CC(C)C(C)(C)C(C)(C)C(C)(C)S
not listed: [8] | [10]
inactive: all other assays above

CC1(C)OC[C@@H]2O[C@@]3(C(=O)O)OC(C)(C)O[C@H]3[C@@H]2O1
not listed: [8] | [10]
inactive: all other assays above

C=CCOc1nc(OCC=C)nc(OCC=C)n1
active: [3] 42.9 µM
not listed: [7] | [8] | [10]
inactive: all other assays above

CC[Si](OC(C)=O)(OC(C)=O)OC(C)=O
not listed: [7] | [9] | [10]
inactive: all other assays above

CC1=CCC(O)(C(C)C)CC1 (configuration not stated)
not listed: [7] | [10]
inactive: all other assays above

C/C=C(\C)C(=O)OCc1ccccc1
not listed: [8] | [10]
inactive: all other assays above

COc1cc(C(C)(C)C)c(O)c(C(C)(C)C)c1
not listed: [7] | [10]
inactive: all other assays above

O=C(Cl)c1cccc(C(=O)Cl)c1
not listed: [7] | [9] | [10]
inactive: all other assays above

C[C@H]1C[C@H]2[C@@H]3CCC4=CC(=O)C=C[C@]4(C)[C@@]3(F)[C@@H](O)C[C@]2(C)[C@@]1(O)C(=O)COP(=O)(O)O
not listed: [7] | [9] | [10]
inactive: all other assays above

c1cc(C(c2ccc(OCC3CO3)cc2)c2ccc(OCC3CO3)cc2)ccc1OCC1CO1 (configuration not stated)
active: [1] 25.2 µM | [3] 26.3 µM | [4] 53.2 µM | [6] 19.8 µM | [7] 8.7 µM
inactive: [2] | [5] | [9]

CSc1nc(NC2CC2)nc(NC(C)(C)C)n1
active: [3] 60.5 µM | [6] 47.5 µM
not listed: [7] | [10]
inactive: all other assays above

CCCCCCC#CC(=O)OC
not listed: [8] | [10]
inactive: all other assays above

CCCCC[Si](OCC)(OCC)OCC
not listed: [7] | [10]
inactive: all other assays above

CCCC[n+]1ccccc1
not listed: [8] | [10]
inactive: all other assays above

CC1CCC2CC1C2(C)C (configuration not stated)
not listed: [7] | [10]
inactive: all other assays above

Cc1ccc2sc3cccc(C)c3c2c1
not listed: [8] | [10]
inactive: all other assays above
